Reference: PubChem BioAssay (EPA / NIEHS)
Records with an inconclusive call do not appear. Calls of active or inactive are those of the source. The calls were made as follows, unless noted: active = hit-call score of the fitted dose curve at least 0.9, where 1 is the maximum; inconclusive = response in the unintended direction; inactive = score below 0.9.

Experiments:
[1] = molecular target: Thyroid hormone receptor alpha (Rattus norvegicus) + Thyroid hormone receptor beta (Rattus norvegicus) (UniProt P18113+P63059); test: TOX21_TR_LUC_GH3_Agonist_Followup: Tox21 GH3 Thyroid Hormone Receptor Agonism Luciferase Follow-Up Assay (AID 2283939)
Chain of Thyroid hormone receptor alpha (Rattus norvegicus) + Thyroid hormone receptor beta (Rattus norvegicus) (P63059 whole entry, looked up): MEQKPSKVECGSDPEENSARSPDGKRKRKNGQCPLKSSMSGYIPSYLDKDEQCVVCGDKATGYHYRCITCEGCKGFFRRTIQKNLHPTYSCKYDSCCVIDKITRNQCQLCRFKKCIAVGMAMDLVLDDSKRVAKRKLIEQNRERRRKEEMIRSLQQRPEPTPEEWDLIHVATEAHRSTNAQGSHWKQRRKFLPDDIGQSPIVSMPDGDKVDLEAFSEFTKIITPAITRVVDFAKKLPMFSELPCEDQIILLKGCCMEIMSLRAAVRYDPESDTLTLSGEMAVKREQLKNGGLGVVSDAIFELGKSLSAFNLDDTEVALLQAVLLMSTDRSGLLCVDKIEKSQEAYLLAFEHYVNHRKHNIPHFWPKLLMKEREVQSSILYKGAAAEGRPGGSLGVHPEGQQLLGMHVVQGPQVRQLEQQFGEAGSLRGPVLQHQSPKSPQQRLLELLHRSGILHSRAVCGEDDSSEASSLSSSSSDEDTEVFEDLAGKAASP
Chain of Thyroid hormone receptor alpha (Rattus norvegicus) + Thyroid hormone receptor beta (Rattus norvegicus) (P18113 whole entry, looked up): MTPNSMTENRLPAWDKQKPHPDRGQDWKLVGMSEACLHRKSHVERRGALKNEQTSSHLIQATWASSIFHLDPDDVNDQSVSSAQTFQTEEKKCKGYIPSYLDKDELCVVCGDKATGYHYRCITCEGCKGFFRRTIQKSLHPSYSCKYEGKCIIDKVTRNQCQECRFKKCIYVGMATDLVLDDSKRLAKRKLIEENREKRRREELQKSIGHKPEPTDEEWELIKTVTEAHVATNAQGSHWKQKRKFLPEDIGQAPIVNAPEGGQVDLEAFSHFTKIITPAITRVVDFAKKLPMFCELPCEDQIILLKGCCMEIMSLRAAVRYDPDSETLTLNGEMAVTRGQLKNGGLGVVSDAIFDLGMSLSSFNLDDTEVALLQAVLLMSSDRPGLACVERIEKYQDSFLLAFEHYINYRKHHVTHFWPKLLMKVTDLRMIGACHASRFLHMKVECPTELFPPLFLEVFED
Outline: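 Rat GH3 cells (1,500/well) in serum-free assay medium, treated with 15-point series, 92 uM to 5 nM final, for 24 h at 37C. Luciferase via ONE-Glo luminescence; gain of signal fitted against DMSO, T3 positive control.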

THRA (gene 7067) = THRA (gene 7067) (UniProt P10827); test: TOX21_TRA_COA_Agonist_Followup_ratio: Tox21 Thyroid Hormone Receptor alpha Agonism through Coactivator Recruitment Follow-Up Assay, Ratio (AID 2283948; active = hit-call score of the fitted dose curve at least 0.9, where 1 is the maximum; inactive = score below 0.9)
Chain of THRA (gene 7067) (P10827 whole entry, looked up, the tested form may be a part): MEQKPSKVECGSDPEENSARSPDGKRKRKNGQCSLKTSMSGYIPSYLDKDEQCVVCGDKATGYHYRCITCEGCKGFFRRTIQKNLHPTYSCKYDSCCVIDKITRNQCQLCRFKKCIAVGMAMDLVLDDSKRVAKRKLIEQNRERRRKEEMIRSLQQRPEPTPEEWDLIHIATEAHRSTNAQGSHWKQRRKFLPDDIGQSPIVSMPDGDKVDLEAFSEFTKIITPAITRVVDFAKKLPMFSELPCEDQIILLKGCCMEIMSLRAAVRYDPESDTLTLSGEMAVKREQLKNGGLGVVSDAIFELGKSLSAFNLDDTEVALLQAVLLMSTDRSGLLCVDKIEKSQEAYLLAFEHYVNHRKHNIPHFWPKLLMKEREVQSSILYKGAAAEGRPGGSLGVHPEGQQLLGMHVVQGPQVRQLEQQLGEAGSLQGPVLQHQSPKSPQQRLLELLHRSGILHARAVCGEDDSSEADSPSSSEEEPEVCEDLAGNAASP
Outline: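 Cell-free TR-FRET: GST-tagged TRα LBD (2.5 nM) with 0.10% BSA and compound, then fluorescein-SRC-2 peptide (200 nM) and Tb-anti-GST antibody (2 nM). Readout 520:495 nm ratio (ex 340 nm), normalized to DMSO (0%) and T3 (100%).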

THRB (gene 7068) [2] = molecular target: THRB (gene 7068) (UniProt P10828); test: TOX21_TRB_BLA_Agonist_Followup_ratio: Tox21 Thyroid Hormone Receptor beta Agonism Beta-lactamase (BLA) Follow-Up Assay, Ratio (AID 2283954)
Chain of THRB (gene 7068) (P10828 whole entry, looked up, the tested form may be a part): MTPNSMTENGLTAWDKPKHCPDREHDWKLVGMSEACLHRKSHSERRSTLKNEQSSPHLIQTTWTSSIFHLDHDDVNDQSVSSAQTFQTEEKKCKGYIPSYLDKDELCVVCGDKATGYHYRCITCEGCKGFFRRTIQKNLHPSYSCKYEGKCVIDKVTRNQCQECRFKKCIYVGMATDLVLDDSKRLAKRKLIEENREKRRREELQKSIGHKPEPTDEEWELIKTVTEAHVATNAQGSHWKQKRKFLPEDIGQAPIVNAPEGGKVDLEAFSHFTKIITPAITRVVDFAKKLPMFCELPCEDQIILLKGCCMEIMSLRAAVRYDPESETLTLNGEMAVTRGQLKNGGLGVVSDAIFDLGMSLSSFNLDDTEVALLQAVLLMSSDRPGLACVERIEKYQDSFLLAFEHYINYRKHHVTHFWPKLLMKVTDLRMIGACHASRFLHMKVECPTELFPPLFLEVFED
Outline: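 Human TRβ LBD–GAL4 DBD fusion in GeneBLAzer UAS-bla HEK293T cells; 11 concentrations in triplicate, 18 h at 37°C/5% CO2, T3 as agonist control. CCF4-AM substrate 2 h at room temperature; 460:530 nm ratio fitted for gain of signal versus DMSO.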

THRB (gene 7068) [3] = molecular target: THRB (gene 7068) (UniProt P10828); test: TOX21_TRB_COA_Agonist_Followup_ratio: Tox21 Thyroid Hormone Receptor beta Agonism through Coactivator Recruitment Follow-Up Assay, Ratio (AID 2283963; active = hit-call score of the fitted dose curve at least 0.9, where 1 is the maximum; inactive = score below 0.9)
Outline: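 First, the GST-fused TRβ ligand-binding domain (5.0 nM) was incubated with test compound in 0.10% BSA. Next, fluorescein-tagged SRC-2 peptide (200 nM) and terbium anti-GST antibody (2 nM) were added. Finally, TR-FRET emission ratios were normalized against DMSO and T3 controls.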

[4] = molecular target: Retinoic acid receptor RXR-alpha (Homo sapiens) (UniProt P19793); test: TOX21_TR_RXR_BLA_Agonist_Followup_ratio: Tox21 Thyroid Hormone Receptor beta Retinoid X Receptor alpha (RXRa) Agonism Beta-lactamase (BLA) Follow-Up Assay, Ratio (AID 2283968)
Chain of Retinoic acid receptor RXR-alpha (Homo sapiens) (P19793 whole entry, looked up): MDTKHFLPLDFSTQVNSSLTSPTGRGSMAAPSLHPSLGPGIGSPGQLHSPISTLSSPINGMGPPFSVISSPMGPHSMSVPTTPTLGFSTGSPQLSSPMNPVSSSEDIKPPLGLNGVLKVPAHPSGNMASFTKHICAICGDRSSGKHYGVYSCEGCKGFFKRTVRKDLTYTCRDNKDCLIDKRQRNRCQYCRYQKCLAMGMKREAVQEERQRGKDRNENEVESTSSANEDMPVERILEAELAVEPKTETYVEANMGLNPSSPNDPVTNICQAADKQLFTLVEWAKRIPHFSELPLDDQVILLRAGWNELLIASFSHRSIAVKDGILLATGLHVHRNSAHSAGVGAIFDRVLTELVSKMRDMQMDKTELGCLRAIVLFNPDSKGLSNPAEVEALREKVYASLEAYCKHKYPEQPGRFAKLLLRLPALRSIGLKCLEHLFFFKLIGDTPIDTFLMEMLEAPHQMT
Outline: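 HEK293T RXRa-bla, qHTS; cpd 11-pt conc. in triplicate, 16 h 37C/5% CO2; CCF4-AM 2 h RT; ratio 460:530 nm; agonist direction vs DMSO; 9-cis retinoic acid as positive control.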

[5] = TOX21_TR_RXR_BLA_Agonist_Followup_viability: Viability Assessment in the Tox21 Thyroid Hormone Receptor beta Retinoid X Receptor alpha (RXRa) Agonism Beta-lactamase (BLA) Follow-Up Assay (AID 2283970)
Outline: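 Cells: HEK293T RXRa-UAS-bla, 2,500/well; medium phenol red-free DMEM + 2% charcoal-stripped FBS; 16h, 37C/5% CO2; qHTS concentration series. Read: CellTiter-Glo luminescence (ATP); bidirectional fit, DMSO = baseline.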

[6] = CCTE_Simmons_CellTiterGLO_HEK293T: Viability Assessment in CCTE's Assays for Thyroperoxidase (TPO) Inhibition, Simmons Lab (AID 2283665);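 also: cells exposed to compound for 24 h before readout; actives reduce ATP signal below DMSO vehicle meaning cytotoxicity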
Outline: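 HEK293T, 10 000 cells/well, DMEM + 1% FBS; 8-pt titration 5 nM–87.5 uM [final], 0.5% DMSO; 24 hr, 37C, 5% CO2; CellTiter-Glo luminescence; n=3 biological replicates.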

[7] = CCTE_Shafer_MEA_acute_spike_number: CCTE's Neural Acute Assay for Total Number of Spikes, Shafer Lab (AID 2284008; active = hit-call score of the fitted dose curve at least 0.9, where 1 is the maximum; inactive = score below 0.9;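 also: curve fitted for decrease in spike count so AC50 reflects inhibitors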)
Outline: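 Rat primary cortical neurons on 48-well MEA plates, DIV 13 or 15, at 37 C. 40 min baseline then 40 min with compound (0.03-40 uM); spikes detected at 8x rms noise, expressed as percent change from baseline.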

[8] = CCTE_Mundy_HCI_hN2_NOG_NeuronCount: CCTE's Neurite Outgrowth Assay in human hN2 cells for Neuron Count, Mundy Lab (AID 2284221)
Outline: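 Read-out is the number of betaIII-tubulin-positive neurons imaged by automated high-content analysis, with DMSO as negative control.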

[9] = UKN2_HCS_IMR90_neural_migration: University of Konstanz (UKN) Leist Lab Neural Crest Cell Migration Assay in human induced IMR90 Pluripotent Stem Cells (UKN2) (AID 2284204; active = hit-call score of the fitted dose curve at least 0.9, where 1 is the maximum; inactive = score below 0.9); settings: actives raise or lower the signal
Outline: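 Migration of human IMR90-derived neural crest cells into a stopper-defined gap is imaged after 24 h chemical treatment. Activity is fitted bidirectionally relative to DMSO.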

[10] = CCTE_Mundy_HCI_Cortical_Synap_Neur_Matur_BPCount: CCTE's Synaptogenesis and Neurite Maturation Assay in rat cortical cells for Branch Point Count, Mundy Lab (AID 2284211; active = hit-call score of the fitted dose curve at least 0.9, where 1 is the maximum; inactive = score below 0.9)
Outline: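 Rat primary cortical cultures, AraC added DIV 5; chemicals dosed DIV 7 through DIV 12. Fixed cells stained for MAP2, synaptophysin and Hoechst; neurite branch points counted by automated high-content imaging, fitted relative to DMSO.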

[11] = CCTE_Mundy_HCI_Cortical_NOG_NeuriteCount: CCTE's Neurite Outgrowth Assay in rat cortical cells for Neurite Count, Mundy Lab (AID 2284212; active = hit-call score of the fitted dose curve at least 0.9, where 1 is the maximum; inactive = score below 0.9;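 also: cells fixed about two days after chemical exposure began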)
Outline: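 Neurite number per cell from high-content imaging of betaIII-tubulin immunostaining, with Hoechst nuclear counterstain.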

[12] = IUF_NPC3_neuronal_differentiation_120hr: Leibniz Research Institute for Environmental Medicine (IUF) 120-hour Neuronal Differentiation Assay (NPC3) (AID 2284301; active = hit-call score of the fitted dose curve at least 0.9, where 1 is the maximum; inactive = score below 0.9)
Outline: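 Single 0.3 mm neurospheres from human fetal cortex were plated in differentiation medium containing test compound. Medium was half-replaced on day 3. After 120 h cells were fixed, immunostained and imaged, and neuronal fraction was scored against DMSO control.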

[13] = IUF_NPC4_neurite_length_120hr: Leibniz Research Institute for Environmental Medicine (IUF) 120-hour Neuronal Morphology Assay for Neurite Length (NPC4) (AID 2284302; active = hit-call score of the fitted dose curve at least 0.9, where 1 is the maximum; inactive = score below 0.9)
Outline: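 Read-out is mean neurite length in µm of TUBB3-positive neurons, skeletonized from high-content fluorescence images after 120 h. Single 0.3 mm primary human neural progenitor spheres differentiated on poly-D-lysine/laminin under continuous compound exposure; DMSO was baseline.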

[14] = IUF_NPC5_oligodendrocyte_differentiation_120hr: Leibniz Research Institute for Environmental Medicine (IUF) 120-hour Oligodendrocyte Differentiation Assay (NPC5) (AID 2284304);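 also: primary human fetal neural progenitor spheres plated to migrate and differentiate; share of O4-positive cells among Hoechst nuclei found by CNN image analysis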
Outline: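 Human fetal neural progenitor spheres (0.3 mm) plated on poly-D-lysine/laminin in N2 differentiation medium and exposed for 120 h at 7 concentrations, with half-medium renewal at day 3. O4-positive cells identified by CNN, expressed as percent of Hoechst nuclei.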

[15] = IUF_NPC2-5_cytotoxicity_72hr: Cytotoxicity Assessment at 72 hours in the Leibniz Research Institute for Environmental Medicine (IUF) Neural Progenitor Cell Migration and Differentiation Assay for Cytotoxicity (NPC2-5) (AID 2284306);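 also: LDH release into supernatant measured by resorufin fluorescence marking membrane damage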
Outline: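 Membrane integrity loss was scored from fluorescence (RFU) of resorufin generated by LDH in culture supernatant, 72 h after dosing. Differentiating human progenitor spheres received seven serial compound concentrations alongside a solvent control.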

[16] = IUF_NPC2-5_cytotoxicity_120hr: Cytotoxicity Assessment at 120 hours in the Leibniz Research Institute for Environmental Medicine (IUF) Neural Progenitor Cell Migration and Differentiation Assay (NPC2-5) (AID 2284307);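 as to AC50: LDH released into supernatant as membrane damage marker via resorufin fluorescence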
Outline: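 Human fetal (GW 16-19) neural progenitor spheres (0.3 mm) plated on poly-D-lysine/laminin in N2 differentiation medium, exposed 120 h with half-medium renewal at day 3; 7 concentrations plus solvent control, DMSO ≤0.1%. LDH release in supernatant read by resorufin fluorescence.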

[17] = IUF_NPC2-5_cell_number_120hr: Cell Number Assessment at 120 hours in the Leibniz Research Institute for Environmental Medicine (IUF) Neural Progenitor Cell Migration and Differentiation Assay (NPC2-5) (AID 2284308; active = hit-call score of the fitted dose curve at least 0.9, where 1 is the maximum; inactive = score below 0.9;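 also: count of Hoechst-stained nuclei in migration zone around plated human neural progenitor spheres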)
Outline: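 Human fetal neural progenitor spheres (0.3 mm) plated on poly-D-lysine/laminin in N2 differentiation medium, exposed five days across 7 concentrations with half-medium refresh at day 3. Hoechst-positive nuclei counted in migration area at 120 h, relative to DMSO.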

[18] = IUF_NPC2-5_viability_120hr: Viability Assessment at 120 hours in the Leibniz Research Institute for Environmental Medicine (IUF) Neural Progenitor Cell Migration and Differentiation Assay (NPC2-5) (AID 2284312; active = hit-call score of the fitted dose curve at least 0.9, where 1 is the maximum; inactive = score below 0.9)
Outline: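 Alamar blue resorufin fluorescence read after 5 days of differentiation, with compound present from day 0 and replenished at day 3. Primary hNPC spheres on laminin-coated plates, 37C; seven concentrations plus solvent control, fitted against DMSO.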

[19] = IUF_NPC1_cytotoxicity_72hr: Cytotoxicity Assessment at 72 hours in the Leibniz Research Institute for Environmental Medicine (IUF) Neural Progenitor Cell Proliferation Assay (NPC1) (AID 2284332);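 also: rising LDH signal means more cytotoxicity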
Outline: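 Spheres of primary human neural progenitors are plated one per well on day 0 in growth-factor medium and dosed at once. After three days at 37C, supernatant LDH is measured fluorimetrically via resazurin reduction.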

**Q.** With `CC(C)(C)CC(C)(C)c1ccc(O)c(Cc2ccc(Cl)cc2Cl)c1` as the molecule, how does the AC50 [1] read?
**A.** The AC50 was 2.83 µM (active).

**Q.** What about the AC50 (THRA (gene 7067)) of the same molecule?
**A.** Its AC50 is 12.1 µM (active).

**Q.** What about the outcome (THRB (gene 7068) [2]) of the same molecule?
**A.** The outcome was “inactive”.

**Q.** What about the AC50 (THRB (gene 7068) [3]) of the same molecule?
**A.** The AC50 was 12.2 µM (active).

**Q.** What about the outcome [4] of the same molecule?
**A.** Its outcome is “inactive”.

**Q.** And the outcome [5]?
**A.** The outcome was “inactive”.

**Q.** For `CCN(CC)CCNC(=O)c1c(C)[nH]c(/C=C2\C(=O)Nc3ccc(F)cc32)c1C`, which AC50 [6] is on record?
**A.** Its AC50 is 12.8 µM (active).

**Q.** For `CN(C)C(=O)C(CCN1CCC(O)(c2ccc(Cl)cc2)CC1)(c1ccccc1)c1ccccc1`, which AC50 [7] is on record?
**A.** Its AC50 is 0.291 µM (active).

**Q.** And the AC50 [8]?
**A.** Its AC50 is 13.9 µM (active).

**Q.** Which results are given for `Cc1c(O)cccc1C(=O)N[C@@H](CSc1ccccc1)[C@H](O)CN1C[C@H]2CCCC[C@H]2C[C@H]1C(=O)NC(C)(C)C`?
**A.** outcome [9]: inactive; AC50 [10]: 4.72 µM (active); AC50 [11]: 33.8 µM (active); AC50 [12]: 7.87 µM (active); AC50 [13]: 7.21 µM (active); AC50 [14]: 0.596 µM (active); AC50 [15]: 14.5 µM (active); AC50 [16]: 9.82 µM (active); AC50 [17]: 8.12 µM (active); AC50 [18]: 7.38 µM (active); outcome [19]: inactive

**Q.** Which outcome [12] does the source give for `CC1(C)S[C@@H]2[C@H](NC(=O)[C@H](N)c3ccc(O)cc3)C(=O)N2[C@H]1C(=O)O` here?
**A.** The outcome was “inactive”.

**Q.** What about the outcome [13] of the same molecule?
**A.** Its outcome is “inactive”.

**Q.** And the outcome [14]?
**A.** The outcome was “inactive”.

**Q.** What about the outcome [15] of the same molecule?
**A.** The outcome was “inactive”.

**Q.** What about the outcome [16] of the same molecule?
**A.** Its outcome is “inactive”.

**Q.** What about the outcome [17] of the same molecule?
**A.** Its outcome is “inactive”.

**Q.** And the outcome [18]?
**A.** The outcome was “inactive”.

**Q.** What about the outcome [19] of the same molecule?
**A.** Its outcome is “inactive”.
